Results filed as inconclusive are left out. Where a call stands in place of a potency, no number is given. The source made the active and inactive calls. The call rests on the fitted dose curve; in most records, active means well fitted cell-killing curve with a large enough effect; inconclusive means small, poorly fitted or top-dose-only effect, or effect the other way; inactive means flat fitted curve, though single readings scatter.

The nature of the test: Cell viability assay in S16 Pmp22-HiBiT cells - Confirmatory screen. To be noted: S16 Schwann Pmp22-HiBiT viability, CellTiter-Glo, 24 h; series mostly up to 27.9 µM. The source says: Assay Provider: Jim Inglese Ph.D. National Center for Advancing Translational Science, National Institutes of Health, Rockville, MD CMT is a heterogeneous group of neurological disorders that affect approximately 1 in 2,500 people. In particular, the most common form of CMT, CMT1A is genetically linked to the duplication of the PMP22 gene which leads to Schwann cell overexpression, thus manifesting itself as a typical case of dose-sensitive diseases. To identify small molecule compounds that can mediate the expression of PMP22 we developed a phenotypic assay screening strategy by utilizing genome editing techniques to construct Schwann cell lines containing novel reporter technology to monitor the transcriptional or translational regulation of PMP22. For high sensitivity we use a bioluminescent reporter system embedded in the 3' UTR of the PMP22 gene (S16(c9) Pmp22-F2sN) to identify compounds that inhibit gene expression. […] We can further discriminate the effect of all transcriptionally active molecules on PMP22 translation or stability with an assay that incorporates a short NLuc peptide (HiBiT) at the C-terminus of expressed PMP22 (S16(f8) PMP22-HiBiT) allowing alpha complementation and luminescence detection of membrane-associated PMP22 protein. These assays were screened against the NCATS Sytravon Library Collection. Miniaturization of these assays to 1536-well plate format for quantitative high throughput screening (qHTS) yielded rich data sets immediately from the qHTS assay (S16(c9) Pmp22-F2sN), when compared with data from a cell viability assay (Cell TiterGlo) to identify compounds that decreased the output signals through cellular toxicity to streamline the selection process of actives for subsequent characterization using the HiBiT assay (S16(f8) PMP22-HiBiT).
Cell viability assay in S16 Pmp22-HiBiT cells PROTOCOL TABLE (format as described by Inglese J, Shamu CE and Guy RK. 2007) SEQUENCE No. (e.g., 1, 2, 3, etc.); PARAMETER (e.g., Cells, Incubation, Reagent, etc.); VALUE and DESCRIPTION. 1. Cells. Add 500-1,000 cells in 4 uL in growth media (DMEM High Glucose, No Phenol Red media + 10% heat-inactivated FBS + 1% Pen/Strep supplemented media) per well into Greiner 1536-well white/solid bottom high base, TC-treated plates. 2. Compounds. Library compounds and controls added at 23nL per well, transferred by Pin Tool. 3. Incubation. Incubate plates at 37C, 5% CO2, 95% RH for 24 h. 4. Reagent. Add 3uL CellTiter-Glo per well of Greiner 1536-well plates. 5. Incubation. Incubate plates at room temperature for 15 min., protect from light. 6. Detector. Luminescence measured using CCD-based camera (Viewlux). NOTES (numbers refer to Sequence numbers above; values are from representative experiments) 6. Luminescence Read: Clear filter; Exposure = 1 sec, Gain = High, Speed = Slow, Binning = 2X REFERENCES: 1. Inglese J, Shamu CE and Guy RK, Reporting data from high throughput screening of small molecule libraries, Nature Chemical Biology, 2007, 3(8): 438-441. doi.org/10.1038/nchembio0807-438 2. Yasgar A, Shinn P, Jadhav A, Auld DS, Michael S, Zheng W, Austin CP, Inglese J and Simeonov A, Compound Management for Quantitative High-Throughput Screening. J. Assoc. Lab. Auto., 2008, 13: 79-89. doi: 10.1016/j.jala.2007.12.004
A general note: The HiBiT peptide binds its large partner to form an active luciferase.
As for `Clc1cccc(-c2noc3ncnc(NC4CCCCC4)c23)c1`, the Potency result was “inactive”.
Then `COc1cccc(-n2c(SCC(=O)c3ccc(Cl)cc3)nc3c([nH]c4ccccc43)c2=O)c1`, with 10.2 µM (active); and `Cc1ccc(C)c(NC(=O)Cn2c(=O)n(Cc3ccc4c(c3)OCO4)c(=O)c3ccc(C(=O)NC4CCCCC4)cc32)c1`, with “inactive”.
Then `O=C(Cn1c(-c2cccs2)cc2cc(F)ccc21)NCCCN1CCN(c2ccccc2F)CC1`, with “inactive”; and `CCCN1CCN(CCCNC(=O)Cn2c(-c3cccs3)cc3ccccc32)CC1`, with “inactive”; and `COc1ccc(NC(=O)c2oc3ccccc3c2NC(=O)Cc2ccc(F)cc2)c(OC)c1`, with “inactive”.
Take `COCCCNC(=O)c1ccc(-n2c(-c3ccccc3)cc3c2CCC(C)C3)cc1` (configuration not stated): the Potency entry is “inactive”.

The record behind these values is PubChem BioAssay AID1508648 (National Center for Advancing Translational Sciences (NCATS), 2021).
